# Several values for one entry are separate records, joined by “and”; a condition that tells them apart may be missing. Equal entries are not always repeated. About 9,300 (1.5%) of roughly 640,000 compounds were called active. The sample holds actives, similar compounds and a random draw of the others, so the mix is not that of the screen. A number with no mark means an inactive call. Rule as the data show it: active = inhibition above about 32%; inactive = the rest.
# Test: TEAD-YAP interaction inhibition, primary screen, TEAD-YAP interaction inhibitor project, luminescence, HEK-TIYL cells (AID 1259422);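 also: 0% = median of test compound wells and 100% = reference inhibitor wells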
# Conditions: TEAD-Gal4/YAP UAS-luciferase luminescence, at 9.12 µM, hits give high values
row,Compound,inhibition
1,CC(C)(C)NC(=O)c1cc2nc(-c3ccco3)cc(C(F)(F)F)n2n1,-0.09%
2,CS(=O)(=O)N(CC(=O)NCCC1=CCCCC1)c1ccc(OCc2ccccc2)cc1,5.23%
3,Cc1cccc(C(=O)NCc2nnc(SCC(=O)N3N=C(c4cccs4)CC3c3ccc(F)cc3)n2C)c1 (configuration not stated),10.4%
4,CCCNc1cc(CC)nc2c3c(C)cc(C)nc3nn12,-5.94%
5,Cc1ccc(Nc2nc(-c3ccccn3)cs2)cc1C,49.9% (active)
6,O=C(O)CCN1C(=O)/C(=C\c2ccc(C(=O)O)cc2)SC1=S,-5.44%
7,CCOC(=O)Nc1cc(=O)c2cc(C)ccc2o1,41.8% (active)
8,O=C(O)c1ccc(NS(=O)(=O)c2cccc(C(F)(F)F)c2)cc1,0.38%
9,COc1cc(/C=N/NC(=O)c2cccs2)cc(OC)c1OC,-55.4%
10,O=C(NCc1ccccc1)C1CC12CCN(C(=O)Cc1ccsc1)CC2 (configuration not stated),-4.7%
11,O=C(NCC1CCCN(Cc2cccn2-c2ncccn2)C1)c1n[nH]c2ccccc12 (configuration not stated),33.7% (active)
12,CCCOC(=O)C1=C(C)NC2=C(C(=O)CC(C)(C)C2)C1c1cccs1 (configuration not stated),-1.04% and 6.64%
13,CCC(CO)Nc1ccc2ncc(-c3ccccc3)n2n1 (configuration not stated),33.7% (active)
14,COc1ccc(OC)c(C(=O)c2ccc(C(=O)NC3CC(C)(C)NC(C)(C)C3)cc2)c1,17.9%
15,CCCCCCn1c(NNC=O)nc2c1c(=O)[nH]c(=O)n2C,5.98%
16,Cc1ccc(Nc2nc(-c3ccccc3Cl)nc3ccccc23)cc1Cl,9.51%
17,Cc1noc(C)c1S(=O)(=O)N1CCCC(C(=O)Nc2cccc(Cl)c2C)C1 (configuration not stated),3.39%
18,COc1cc2nc(Nc3cccc(N(C)C)c3)nc(Nc3cc(OC)c(OC)c(OC)c3)c2cc1OC,-1.74%
19,Cc1nc(NCCCN2CCOCC2)cc(-c2ccccn2)n1,5.82%

row,Compound,inhibition
1,COC(=O)N1CCC(C(=O)N(C)C(c2ccc(F)cc2)c2ccccn2)CC1 (configuration not stated),11.1%
2,COc1ccc(Cl)cc1Nc1ncnc2c1c(-c1ccccc1)cn2-c1ccc(C)cc1,-0.75%
3,CCOc1cc(/C=C2\SC(=S)NC2=O)cc(Br)c1OC,-5.88%
4,Cc1cc(C)c(OCC(O)Cn2c(C)nc3ccccc32)c(C)c1 (configuration not stated),35.1% (active)
5,COc1ccc(NC(=O)CS(=O)CC(=O)Nc2ccccc2-c2ccccc2)cc1 (configuration not stated),-6.02%
6,COC(=O)c1cc(OC)c(OC)cc1NC(=O)c1cc2ccccc2oc1=O,-9.56%
7,COc1cccc(OCC(=O)N2CCC3(CC2)OCc2ccccc2O3)c1,-8.9%
8,CN(C)c1cccc(Nc2nc(NCCN3CCOCC3)c3ncn(-c4ccccc4)c3n2)c1,3.8%
9,CCN(C(=O)COc1ccc(Cl)cc1)c1nnc(-c2cccnc2)s1,-11.5%
10,O=C(NCCc1ccccc1)c1ccc(C(=O)c2ccccc2)o1,-31.4%
11,OC1CCN(c2ccnc3c(-c4ccoc4)cnn23)CC1,-22.8%
12,CCOC(=O)c1ccc(Nc2c(-c3ccccc3)c(=O)c2=O)cc1,-7.89%
13,Cc1nc2ccc(Cc3ccc4nc(C)oc(=O)c4c3)cc2c(=O)o1,-1.07%
14,COC(=O)c1ccc2c(c1)C(=O)/C(=C\c1ccccc1O)O2,-31.1%
15,CCNS(=O)(=O)c1ccc(NC(=O)CCOCC)cc1,9.16%
16,CCC(C)NC(=O)Nc1cccc(Cl)c1C (configuration not stated),-4.8%
17,CC1CCN(C2=C(NC3CCCC3)C(=O)c3ccccc3C2=O)CC1,51.5% (active)
18,FC(F)(F)c1cccc(CNc2nc(N3CCN(c4ccccn4)CC3)nc3c2ncn3-c2ccsc2)c1,-7.69%
19,COC(=O)c1ccccc1NC1=C/C(=N/S(=O)(=O)c2ccccc2)c2ccccc2C1=O,5.16%

row,Compound,inhibition
1,O=C(Nc1ccc2oc(-c3ccc(F)cc3)nc2c1)c1ccc([N+](=O)[O-])cc1,11.2%
2,CCOC(=O)C1=C(C)NC2=C(C(=O)CC(c3ccccc3)C2)C1c1ccccn1 (configuration not stated),11.1% and 10.6%
3,CCOc1ccccc1C(=O)Nc1c(C(=O)Nc2ccccc2F)oc2cccnc12,41.9% (active)
4,CN1CCN(c2ccc(-c3nc4ccc(C(=O)NCc5ccccc5)cc4s3)cc2)CC1,3.92%
5,O=C(N/N=C/c1cc(Br)ccc1O)c1ccc(=O)[nH]n1,14.8%
6,CCN(CC)c1ccc2cc(-c3csc(-c4nc(-c5cc6ccc(N(CC)CC)cc6oc5=O)cs4)n3)c(=O)oc2c1,4.64%
7,CCOCCCn1c(SCc2cc(=O)n3ccccc3n2)nc2ccccc2c1=O,0.02%
8,CCc1ccccc1-n1c(SCC(=O)Nc2nc(C)cs2)nnc1-c1cccnc1,56.8% (active)
9,CC(=O)Nc1ccc(C(=O)N2CCN(c3cccc(Cl)c3)CC2)cc1,-15.7%
10,COc1ccc(OC)c(NC(=O)CN2CCC(n3c(C)nc4cc(F)ccc43)CC2)c1,-30.9%
11,Cc1ccc2nc3c(nc2c1)C(=O)c1ccccc1-3,46.8% (active)
12,O=C(NN1CC(C(=O)OCc2ccc([N+](=O)[O-])cc2)CC1=O)c1ccccc1 (configuration not stated),5.91%
13,CCOc1ccc(-n2c(-c3ccc4c(c3)OCCO4)c[n+]3c2CCCCC3)cc1,85.2% (active)
14,COC(=O)C1=C(C)N=c2s/c(=C/c3ccc(N(C)C)cc3)c(=O)n2C1c1ccccc1Cl (configuration not stated),-14.2%
15,Cc1nc(NC(=O)CSc2nnc(-c3ccccc3)n2C)sc1C,9.15%
16,COc1ccc(CNS(=O)(=O)c2ccc(Oc3ccc(S(=O)(=O)NCc4ccc(OC)cc4)cc3)cc2)cc1,55.4% (active)
17,COc1ccc(C2C=C(c3ccc(OC(F)F)cc3)Nc3ncnn32)cc1 (configuration not stated),-77.6%
18,Cc1cccc(C(=O)Oc2ccc(/C=C3/SC(=Nc4ccccc4Cl)NC3=O)cc2)c1,0.81%
19,Oc1ccc(O)c(/C=N/Nc2nnc3c(n2)[nH]c2ccccc23)c1,49% (active)

# — PubChem BioAssay AID1259422 (The Scripps Research Institute Molecular Screening Center, 2018)
